These results are taken from PubChem BioAssay (NCATS).

Common to all, as to assay: qHTS profiling for inhibitors of Plasmodium falciparum proliferation (AID 504749); note: nearly all actives have a fitted effect of over 60% in size
Holding throughout (settings): P. falciparum in erythrocytes, SYBR Green DNA, 72 h; series mostly up to 28.7 µM
(In general: Quantitative high-throughput screening tests each substance at several concentrations.)

One test has as its system CP269. The essentials: (§1)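 P. falciparum-infected erythrocytes (0.3% parasitemia, 2.5% hematocrit) incubated with compound 72 h at 37 C, 5% CO2. Parasite DNA detected by SYBR Green after lysis, overnight at room temperature; normalised to 0.29 uM artemisinin and DMSO.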
A further test concerns CP286. In outline:
as §1

For another test, the system named is CP291. In outline: as §1
In another test the test system is CP305. The essentials:
as §1

In another test the test system is CP315. The essentials:
as §1

The subject of a further test is CP325. In outline:
as §1

The subject of another test is CP329. In outline: as §1
The subject of another test is DFO2036. The essentials: as §1
For the next test, the system named is DIV30. In outline: as §1
A further test deals with ECU. In outline: as §1
The subject of a further test is FAB9. In outline: as §1
A further test concerns HB3. In outline:
as §1

Another test relates to JCK. The essentials:
as §1

For another test, the system named is CP335. The essentials: as §1
A further test concerns DIV14. In outline:
as §1

In a further test the test system is DIV17. The essentials: as §1
A further test deals with GB4. The essentials: as §1
The next test concerns ICS. In outline:
as §1

The test system of the next test is Dd2. In outline:
as §1

The test system of the next test is CP297. In outline:
as §1

Records with an inconclusive call do not appear. The source made the active and inactive calls. Calls come from the whole dose curve; as a rule, active = well fitted inhibition curve with a large enough effect; inconclusive = small, poorly fitted or top-dose-only effect; inactive = flat fitted curve, though single readings scatter.
Potency is the fitted concentration of half-maximal effect.

Turning to `CCOC(CN1CCN(CC(C)C(=O)c2ccccc2)CC1)c1ccccc1` (centres undefined), the Potency entry in the test on CP269, with CP286, in the test on CP291, with CP305, in the test on CP315 and with CP325 was “inactive” each time. The Potency result in the test with CP329, in the test on DFO2036, in the test with DIV30, with ECU, in the test with FAB9 and in the test with HB3 was “inactive” in each case. In addition, the Potency entry with JCK is “inactive”.

For `CN(C)CCCN1c2ccccc2Sc2ccc(Cl)cc21`, the Potency was 12.6 µM (active) in the test with CP286; 13.5 µM (active) in the test with CP335; 3.01 µM (active) in the test with DIV14; 4.78 µM (active) in the test on DIV17; 9.53 µM (active) in the test with DIV30; 8.49 µM (active) in the test with GB4. In addition, in the test with ICS, the Potency was 4.47 µM (active). For the same compound, the Potency entry with CP315, in the test with DFO2036, in the test with FAB9 and in the test with HB3 was “inactive” each time.

Turning to `CC(CN1c2ccccc2Sc2ccccc21)N(C)C` (centres undefined), the Potency result with CP269, in the test with CP286, with CP291, in the test with CP315, in the test with CP325 and in the test with CP329 was “inactive” each time. Besides, the Potency entry in the test with CP335, with DFO2036, in the test with DIV14, in the test with DIV17, in the test with DIV30 and with ECU was “inactive” throughout. The Potency result with FAB9, with HB3, in the test on ICS and in the test on JCK was “inactive” throughout.

As for `CN1CCC[C@@H]1Cc1c[nH]c2ccc(CCS(=O)(=O)c3ccccc3)cc12`, the Potency entry with CP269, in the test with CP305, in the test with CP315, in the test with CP329, in the test with DFO2036 and with FAB9 was “inactive” each time. The Potency entry with HB3 and in the test on JCK was “inactive” each time. Also, the Potency in the test on DIV14 was 9.53 µM (active); in the test with DIV17, 7.57 µM (active); in the test on Dd2, 12.6 µM (active); in the test on ICS it was 7.08 µM (active).

For the compound `c1ccc(CN(CC2=NCCN2)c2ccccc2)cc1`, the Potency entry in the test on CP269, in the test with CP291, with CP315, in the test on CP325, in the test on CP329 and in the test with FAB9 was “inactive” in each case. The Potency entry in the test on HB3 was “inactive”. Moreover, the Potency in the test with DIV14 was 6.75 µM (active); in the test on DIV17, 7.57 µM (active); in the test with Dd2, 12.6 µM (active).

With `CCOc1nc2cccc(C(=O)O)c2n1Cc1ccc(-c2ccccc2-c2nn[nH]n2)cc1`, the Potency entry with CP286, with CP297, in the test on CP305, in the test with CP315, in the test on CP325 and in the test with CP329 was “inactive” in each case. For the same compound, the Potency entry with CP335, in the test on DFO2036, in the test with Dd2, with FAB9, in the test on GB4 and in the test with HB3 was “inactive” each time. The Potency entry in the test on JCK was “inactive”.

Turning to `NCC(=O)CCC(=O)O`, the Potency result in the test with CP269, in the test with CP286, in the test with CP291, in the test on CP305, in the test on CP315 and in the test on CP325 was “inactive” in each case. The Potency result in the test with CP329, in the test on DFO2036, with DIV14, with DIV17, with DIV30 and in the test with Dd2 was “inactive” in each case. The Potency result with ECU, in the test on FAB9, with GB4, in the test on HB3, with ICS and with JCK was “inactive” throughout.

For `CSc1ccc2c(c1)C(N1CCN(C)CC1)Cc1ccccc1S2` (centres undefined), the Potency entry with CP315, with FAB9, in the test on HB3 and in the test on JCK was “inactive” throughout. The Potency with DIV14 is 10.7 µM (active); in the test with DIV17 it was 15.1 µM (active); in the test on GB4, 13.5 µM (active); in the test with ICS, 8.91 µM (active).

For `CC(C)(C)C(=O)C(Oc1ccc(Cl)cc1)n1ccnc1` (centres undefined), the Potency in the test on CP297 was 16.9 µM (active); in the test on DFO2036, 12.6 µM (active); in the test on DIV14 it was 13.5 µM (active); in the test on DIV17, 13.5 µM (active); with DIV30, 12 µM (active); in the test on Dd2, 11.2 µM (active). Moreover, the Potency is 10 µM (active) in the test on ECU, 13.5 µM (active) in the test on GB4 and 12.6 µM (active) with ICS. Besides, the Potency entry in the test on CP329, with FAB9 and with JCK was “inactive” throughout.

As to `CN1CCN(C2Cc3ccccc3Sc3ccc(Cl)cc32)CC1` (centres undefined), the Potency result with CP269, in the test on CP291, in the test with CP305, in the test on CP315, with CP325 and in the test on CP329 was “inactive” throughout. Further, the Potency entry in the test on DFO2036, in the test on FAB9, in the test with HB3 and in the test on JCK was “inactive” throughout. Further, the Potency in the test with ICS is 12.6 µM (active).
